The target of assay [1] is Lysosomal acid glucosylceramidase (Homo sapiens) (UniProt P04062). The assay is described as follows: Glucocerebrosidase-p2 (AID 348; in the data active = potency below about 10 µM; also: potency is read from the fitted curve at half-maximal effect). To be noted: purified GBA, blue fluorogenic substrate, 40 min. In a few lines: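 Normal human glucocerebrosidase (0.2 nM) with blue fluorogenic substrate (80 uM final) in citrate/phosphate pH 5.9 with 10mM sodium taurocholate, 0.01% tween-20; 40 min RT, NaOH/glycine stop; fluorescence Ex 365/Em 440; AC50 from a titration from 0.6 nM upwards.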

Assay [2] is described as follows: AP1 Signaling Pathway (AID 357).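 Also: ME-180 reporter cells stimulated with EGF at its EC50 level; % is scaled to controls: 0 for no effect and ±100 for the full control effect.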 To be noted: ME-180 AP-1-bla reporter, EGF-induced, beta-lactamase ratio, 5 h; at 7.69 µM (top of the series) unless noted. In a few lines: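 A ratiometric CCF4 readout (405 nm excitation; 460 and 530 nm emission) quantified AP-1-driven beta-lactamase in ME-180 cells after 5 h with compound and EC50 EGF; AC50 values were derived for activators and inhibitors.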

The target of assay [3] is Cytochrome P450 1A2 (Homo sapiens) (UniProt P05177). The assay is described as follows: p450-cyp1a2 (AID 410; calls by dose curve; also: potency is read from the fitted curve at half-maximal effect;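 as to activity change, negative = inhibition: -100% = full effect of reference inhibitor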). To be noted: recombinant CYP1A2, luciferin-ME demethylation, luminescence; series mostly up to 11.4 µM. In a few lines: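 20nM CYP1A2, 100uM Luciferin-ME (=Km), 100mM KPO4; cpd 10 min RT; +NADPH regen, 60 min RT; stop/detect 20 min; luminescence. Normalized to furafylline 57 uM = full inhibition.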

Assay [4] can be described thus: NFAT Signaling Pathway (AID 444).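 Also: carbachol stimulus at about its EC50 of 1 µM final; % is scaled to controls: 0 for no effect and ±100 for the full control effect.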 The conditions noted are these: Jurkat NFAT-bla M1, carbachol, beta-lactamase ratio, 5 h; at 7.69 µM (top of the series) unless noted. In a few lines:
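Jurkat cells carrying an NFAT-driven β-lactamase reporter and co-transfected muscarinic M1 receptor were treated with compound plus carbachol (1 uM final, an EC50 level) for 5 h at 37 °C. CCF4 loading followed for 1 h at RT; 460/530 nm ratio gave %activity.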

Assay [5] is described as follows: Stat Signaling Pathway (AID 446).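 Also: ME-180 cervical cancer cells given 40 pM IL-6 alongside compound; SIE-controlled beta-lactamase reporter measured as 460/530 nm FRET emission ratio; % is scaled to controls: 0 for no effect and ±100 for the full control effect.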 The conditions noted are these: ME-180 (cervical carcinoma) SIE beta-lactamase reporter, IL-6 stimulated, 5 h; at 7.69 µM (top of the series) unless noted. In a few lines:
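FRET read-out (405 nm excitation, 460/530 nm emission) of a beta-lactamase reporter under a STAT-inducible element in ME-180 cervical carcinoma cells. Cells with compound receive 40 pM IL-6 for 5 h. Values are normalised to AC90 stimulation and AC90 JAK-inhibitor controls.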

The target in assay [6] is Glucocorticoid receptor (Homo sapiens) (UniProt P04150). Kind of assay: GR-GFP Redistribution (AID 450;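 active = compounds whose dose series gives a full or clear partial fitted curve of increased nuclear translocation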; also: potency is read from the fitted curve at half-maximal effect). The conditions noted are these: U2OS GR-GFP nuclear translocation, laser cytometry, 2 h.
The target is the same in assay [7]. Kind of assay: GR-EFC Redistribution (AID 451; calls by dose curve; also: potency is read from the fitted curve at half-maximal effect). The conditions noted are these: CHO-K1 GR-EFC translocation, beta-gal luminescence, 2 h. Put shortly:
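CHO-K1 cells stably expressing nuclear-localized β-gal enzyme acceptor and GR fused C-terminally to the enzyme donor fragment; ligand-driven nuclear translocation restores β-gal by complementation. Compounds titrated up to 46 uM final, 2 h at 37 °C; luminescence read.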

Assay [8] has as its target Mitogen-activated protein kinase 10 (Mus musculus) (UniProt Q61831). Kind of assay: JNK3 AlphaScreen Assay (AID 530).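 Also: kinase came from lysate of stimulated human HepG2 cells; % is scaled to controls: 0 for no effect and ±100 for the full control effect.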 To be noted: JNK3 lysate, c-Jun phosphorylation; series mostly up to 11.4 µM. In a few lines: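 Biotinylated GST-cJun(1-79) served as substrate for JNK3 in HepG2 lysates stimulated with IL-1beta and TNF-alpha. ATP was 10 uM final, pH 7.6. Ser73 phosphorylation was quantified by AlphaScreen (680 nm excitation).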
Background: Alpha assays give light when donor and acceptor beads are brought close together.

The target of assay [9] is 3',5'-cyclic-AMP phosphodiesterase 4B (Homo sapiens) (UniProt Q07343). Kind of assay: qHTS Assay for Inhibitors of PDE-IV (AID 607; active = well fitted activation curve with a large enough effect in the main read-out, with a control signal flat, not every such curve was filed as active; also: % of control where 0% means no effect). To be noted: HEK293 ACTOne CNG channel cells, membrane potential fluorescence; series mostly up to 22.9 µM. In a few lines:
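Cell-based read-out of cAMP via a modified cyclic nucleotide-gated channel and membrane potential dye (535/590 nm) in HEK293 cells expressing PDE4 endogenously. Compounds tested up to 22.9 uM final; 100 uM RO 20-1724 reference.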
On the technique in general: In qHTS, concentration-response curves come from the screen itself.

The target of assay [10] is Cytochrome P450 2C9 (Homo sapiens) (UniProt P11712). The assay is described as follows: qHTS Assay for Inhibitors and Substrates of Cytochrome P450 2C9 (AID 883; active = well fitted curve in the direction sought with a large enough effect; an effect the other way counts as inactive or inconclusive; also: nearly all actives have a fitted effect of over 60% in size; also: potency is read from the fitted curve at half-maximal effect). The conditions noted are these: recombinant CYP2C9, luciferin-H luminescence, 60 min; series mostly up to 11.4 µM. In a few lines:
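Human CYP2C9 (10nM) hydroxylated Luciferin-H (100uM, at its KM) to luciferin in 25mM KPO4. Compound was preincubated 10 min at 37C, then NADPH regeneration started a 60 min reaction at 37C. Luminescence was read after detection reagent, normalized to 57uM sulphaphenazole.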

The target in assay [11] is Cytochrome P450 3A4 (Homo sapiens) (UniProt P08684). Kind of assay: qHTS Assay for Inhibitors and Substrates of Cytochrome P450 3A4 (AID 884; active = well fitted curve in the direction sought with a large enough effect; an effect the other way counts as inactive or inconclusive; also: potency is read from the fitted curve at half-maximal effect; nearly all actives have a fitted effect of over 50% in size). The conditions noted are these: recombinant CYP3A4, Luciferin-PPXE luminescence; series mostly up to 57.1 µM. Put shortly:
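Luminescent readout of luciferin produced by CYP3A4 (20 nM) dealkylation of Luciferin-PPXE, 25 uM (its KM). NADPH-driven reaction ran 60 min at RT after 10 min compound preincubation; data scaled to 57 uM ketoconazole as 100% inhibition.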

The target is the same in assay [12]. The assay is described as follows: qHTS Assay for Activators of Cytochrome P450 3A4 (AID 885; active = well fitted curve in the direction sought with a large enough effect; an effect the other way counts as inactive or inconclusive; also: nearly all actives have a fitted effect of over 65% in size). The conditions noted are these: recombinant CYP3A4, Luciferin-PPXE luminescence, 60 min; series mostly up to 11.4 µM. In a few lines:
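Luminescent readout of luciferin formed from 25 uM Luciferin-PPXE (KM level) by 20 nM CYP3A4 in 200 mM KPO4, with 60 min NADPH-driven reaction at room temperature after 10 min compound exposure. Ketoconazole (57 uM) defined 100% inhibition.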

For assay [13], the target named is Cytochrome P450 2D6 (Homo sapiens) (UniProt P10635). Kind of assay: qHTS Assay for Inhibitors and Substrates of Cytochrome P450 2D6 (AID 891; active = well fitted curve in the direction sought with a large enough effect; an effect the other way counts as inactive or inconclusive; also: potency is read from the fitted curve at half-maximal effect; nearly all actives have a fitted effect of over 60% in size). The conditions noted are these: recombinant CYP2D6, luciferin-ME EGE luminescence; series mostly up to 11.4 µM. In a few lines: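 Luminescent read-out of luciferin formed by 5 nM human CYP2D6 demethylating 30 uM Luciferin-ME EGE (Km level) over 60 min at room temperature after NADPH regeneration addition. Data normalized to full inhibition by 1.43 uM quinidine.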

For assay [14], the target named is Cytochrome P450 2C19 (Homo sapiens) (UniProt P33261). Kind of assay: qHTS Assay for Inhibitors and Substrates of Cytochrome P450 2C19 (AID 899; active = well fitted curve in the direction sought with a large enough effect; an effect the other way counts as inactive or inconclusive; also: potency is read from the fitted curve at half-maximal effect; nearly all actives have a fitted effect of over 60% in size). The conditions noted are these: recombinant CYP2C19, luciferin-H EGE luminescence; series mostly up to 11.4 µM. In a few lines:
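Human CYP2C19 (5nM) with Luciferin-H EGE at 10uM (its KM) in 50mM KPO4 was preincubated with compound for 10 min at 37C. NADPH regeneration started a 60 min 37C reaction. Luciferin was read by luminescence, normalized to 57uM ketoconazole.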

Unmarked numbers belong to inactive results. Records with an inconclusive call do not appear. The source made the active and inactive calls. Unless noted, calls follow the shape of the dose curve; as a rule, active = well fitted curve in either direction with a large enough effect (not every such curve was filed as active); inconclusive = small, poorly fitted or top-dose-only effect, or another doubt; inactive = flat fitted curve, though single readings scatter. Some results are limits rather than exact numbers.

Sequence of Lysosomal acid glucosylceramidase (Homo sapiens) (P04062 whole entry, looked up): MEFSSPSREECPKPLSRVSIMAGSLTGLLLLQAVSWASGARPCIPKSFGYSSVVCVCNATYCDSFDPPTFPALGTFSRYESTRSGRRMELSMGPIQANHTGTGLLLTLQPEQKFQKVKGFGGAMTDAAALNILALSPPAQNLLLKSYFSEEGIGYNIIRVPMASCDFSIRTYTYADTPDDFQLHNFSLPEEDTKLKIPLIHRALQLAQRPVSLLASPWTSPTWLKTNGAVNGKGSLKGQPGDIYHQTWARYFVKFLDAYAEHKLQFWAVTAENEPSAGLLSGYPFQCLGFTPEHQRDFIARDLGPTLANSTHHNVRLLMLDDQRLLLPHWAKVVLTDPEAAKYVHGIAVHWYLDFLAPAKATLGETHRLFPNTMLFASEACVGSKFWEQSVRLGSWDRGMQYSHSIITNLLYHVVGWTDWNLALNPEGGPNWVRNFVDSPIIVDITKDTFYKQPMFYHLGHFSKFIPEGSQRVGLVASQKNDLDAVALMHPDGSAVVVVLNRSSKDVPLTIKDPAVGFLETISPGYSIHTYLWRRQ
Sequence of Cytochrome P450 2C9 (Homo sapiens) (P11712 whole entry, looked up): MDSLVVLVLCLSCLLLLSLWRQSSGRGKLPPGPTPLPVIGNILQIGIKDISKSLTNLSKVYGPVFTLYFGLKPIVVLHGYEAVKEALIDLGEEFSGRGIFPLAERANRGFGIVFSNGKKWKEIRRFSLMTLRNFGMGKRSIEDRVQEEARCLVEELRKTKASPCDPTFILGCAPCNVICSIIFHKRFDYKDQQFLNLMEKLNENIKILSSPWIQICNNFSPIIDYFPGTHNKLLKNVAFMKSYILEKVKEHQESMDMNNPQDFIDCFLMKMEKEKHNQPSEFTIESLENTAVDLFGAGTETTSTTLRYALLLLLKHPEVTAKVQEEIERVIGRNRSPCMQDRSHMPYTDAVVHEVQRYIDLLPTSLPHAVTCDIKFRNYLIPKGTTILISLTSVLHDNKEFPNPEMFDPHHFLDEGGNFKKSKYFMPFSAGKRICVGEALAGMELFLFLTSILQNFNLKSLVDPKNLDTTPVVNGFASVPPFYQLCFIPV
Sequence of Cytochrome P450 3A4 (Homo sapiens) (P08684 whole entry, looked up): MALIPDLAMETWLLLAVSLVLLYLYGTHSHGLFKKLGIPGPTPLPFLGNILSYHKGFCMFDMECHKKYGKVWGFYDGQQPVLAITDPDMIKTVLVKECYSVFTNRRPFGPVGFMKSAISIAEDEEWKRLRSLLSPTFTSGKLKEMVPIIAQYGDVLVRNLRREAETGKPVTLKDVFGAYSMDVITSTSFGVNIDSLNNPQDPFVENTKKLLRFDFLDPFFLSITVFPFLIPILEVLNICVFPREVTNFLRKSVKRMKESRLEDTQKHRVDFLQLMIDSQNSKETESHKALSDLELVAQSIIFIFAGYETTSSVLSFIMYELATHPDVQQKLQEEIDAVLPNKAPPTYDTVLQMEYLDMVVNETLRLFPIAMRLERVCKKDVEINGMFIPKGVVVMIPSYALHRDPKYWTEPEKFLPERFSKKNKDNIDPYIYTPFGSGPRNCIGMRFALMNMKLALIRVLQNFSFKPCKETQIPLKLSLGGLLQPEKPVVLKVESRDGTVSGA
Sequence of 3',5'-cyclic-AMP phosphodiesterase 4B (Homo sapiens) (Q07343 whole entry, looked up): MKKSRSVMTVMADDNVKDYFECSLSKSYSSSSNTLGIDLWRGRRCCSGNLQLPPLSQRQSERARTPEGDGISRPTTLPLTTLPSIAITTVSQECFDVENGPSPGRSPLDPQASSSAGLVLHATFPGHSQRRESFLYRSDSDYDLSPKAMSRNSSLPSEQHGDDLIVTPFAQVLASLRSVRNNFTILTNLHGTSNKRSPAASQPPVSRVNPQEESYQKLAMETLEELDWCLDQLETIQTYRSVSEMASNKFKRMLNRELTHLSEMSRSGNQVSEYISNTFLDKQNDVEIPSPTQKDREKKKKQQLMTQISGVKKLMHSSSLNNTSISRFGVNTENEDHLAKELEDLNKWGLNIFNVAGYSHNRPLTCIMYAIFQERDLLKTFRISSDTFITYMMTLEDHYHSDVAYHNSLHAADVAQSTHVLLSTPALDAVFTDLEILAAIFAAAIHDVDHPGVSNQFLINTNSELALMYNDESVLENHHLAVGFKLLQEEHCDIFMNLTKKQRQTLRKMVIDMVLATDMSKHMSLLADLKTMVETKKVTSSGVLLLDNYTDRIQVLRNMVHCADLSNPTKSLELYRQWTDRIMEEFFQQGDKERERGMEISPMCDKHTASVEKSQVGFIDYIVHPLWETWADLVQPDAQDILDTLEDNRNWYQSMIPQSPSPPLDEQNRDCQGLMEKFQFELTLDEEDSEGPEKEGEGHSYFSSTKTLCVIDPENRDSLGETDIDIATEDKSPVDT
Sequence of Glucocorticoid receptor (Homo sapiens) (P04150 whole entry, looked up): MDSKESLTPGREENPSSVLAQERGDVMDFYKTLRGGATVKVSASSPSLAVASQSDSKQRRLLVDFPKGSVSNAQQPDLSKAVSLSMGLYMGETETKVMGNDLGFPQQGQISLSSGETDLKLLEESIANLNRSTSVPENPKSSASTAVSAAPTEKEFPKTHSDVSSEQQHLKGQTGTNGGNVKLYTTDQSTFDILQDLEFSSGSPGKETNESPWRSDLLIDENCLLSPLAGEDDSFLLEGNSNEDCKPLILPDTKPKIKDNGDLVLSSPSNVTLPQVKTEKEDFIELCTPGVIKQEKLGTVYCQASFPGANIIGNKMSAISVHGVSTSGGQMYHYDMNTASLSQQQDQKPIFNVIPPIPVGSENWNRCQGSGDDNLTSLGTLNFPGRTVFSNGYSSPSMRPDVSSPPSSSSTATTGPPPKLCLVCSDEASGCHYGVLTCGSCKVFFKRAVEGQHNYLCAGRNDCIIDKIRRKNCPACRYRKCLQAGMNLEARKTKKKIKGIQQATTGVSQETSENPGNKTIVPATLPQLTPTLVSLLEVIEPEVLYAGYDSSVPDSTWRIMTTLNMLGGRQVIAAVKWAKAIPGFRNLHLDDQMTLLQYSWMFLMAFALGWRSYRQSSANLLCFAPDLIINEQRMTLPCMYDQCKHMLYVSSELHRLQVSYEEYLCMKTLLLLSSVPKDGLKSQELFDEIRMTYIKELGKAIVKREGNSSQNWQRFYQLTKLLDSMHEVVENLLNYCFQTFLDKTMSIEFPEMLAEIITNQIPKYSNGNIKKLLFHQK
Sequence of Cytochrome P450 1A2 (Homo sapiens) (P05177 whole entry, looked up): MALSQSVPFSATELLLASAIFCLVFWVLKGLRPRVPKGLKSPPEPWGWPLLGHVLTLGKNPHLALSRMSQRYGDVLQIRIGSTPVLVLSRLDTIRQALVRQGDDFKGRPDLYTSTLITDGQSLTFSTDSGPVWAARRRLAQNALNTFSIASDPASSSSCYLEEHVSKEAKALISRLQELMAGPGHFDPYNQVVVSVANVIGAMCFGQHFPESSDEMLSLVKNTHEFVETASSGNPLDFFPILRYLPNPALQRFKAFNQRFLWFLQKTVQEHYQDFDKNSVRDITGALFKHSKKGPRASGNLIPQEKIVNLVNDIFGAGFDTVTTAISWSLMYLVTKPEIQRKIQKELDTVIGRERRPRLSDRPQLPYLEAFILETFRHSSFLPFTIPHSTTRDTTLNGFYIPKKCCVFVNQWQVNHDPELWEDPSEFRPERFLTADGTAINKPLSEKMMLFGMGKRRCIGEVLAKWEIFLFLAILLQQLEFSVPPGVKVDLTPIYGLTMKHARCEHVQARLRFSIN
Sequence of Cytochrome P450 2C19 (Homo sapiens) (P33261 whole entry, looked up): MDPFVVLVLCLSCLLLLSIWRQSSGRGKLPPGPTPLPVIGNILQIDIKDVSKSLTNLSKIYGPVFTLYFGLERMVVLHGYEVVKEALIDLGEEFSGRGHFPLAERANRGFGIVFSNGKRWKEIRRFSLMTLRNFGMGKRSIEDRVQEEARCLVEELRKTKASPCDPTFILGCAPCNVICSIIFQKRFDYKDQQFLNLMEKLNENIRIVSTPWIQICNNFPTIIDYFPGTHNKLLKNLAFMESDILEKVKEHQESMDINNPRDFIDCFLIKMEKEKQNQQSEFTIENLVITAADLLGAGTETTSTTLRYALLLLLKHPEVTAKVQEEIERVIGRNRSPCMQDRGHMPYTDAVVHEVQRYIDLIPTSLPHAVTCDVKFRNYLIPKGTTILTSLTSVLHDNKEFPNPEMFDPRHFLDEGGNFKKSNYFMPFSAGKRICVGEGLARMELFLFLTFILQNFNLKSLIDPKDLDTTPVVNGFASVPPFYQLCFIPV
Sequence of Cytochrome P450 2D6 (Homo sapiens) (P10635 whole entry, looked up): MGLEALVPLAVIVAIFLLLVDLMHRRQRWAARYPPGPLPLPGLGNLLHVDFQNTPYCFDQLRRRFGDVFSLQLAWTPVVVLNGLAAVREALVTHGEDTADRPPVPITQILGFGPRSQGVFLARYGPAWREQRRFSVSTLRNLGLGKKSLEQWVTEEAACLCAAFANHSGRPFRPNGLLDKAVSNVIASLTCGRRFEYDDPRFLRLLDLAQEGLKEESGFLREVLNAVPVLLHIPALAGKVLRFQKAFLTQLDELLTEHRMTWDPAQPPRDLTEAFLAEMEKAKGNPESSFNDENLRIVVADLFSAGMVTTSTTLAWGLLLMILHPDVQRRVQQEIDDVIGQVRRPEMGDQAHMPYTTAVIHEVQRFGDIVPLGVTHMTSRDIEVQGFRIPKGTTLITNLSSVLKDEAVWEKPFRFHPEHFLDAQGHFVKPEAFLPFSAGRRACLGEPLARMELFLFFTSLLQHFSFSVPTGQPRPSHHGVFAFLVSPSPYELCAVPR

As to `N[C@@H](Cc1ncccn1)C(=O)O`, the values for the Potency in assay [1], in assay [6] and in assay [7] were above 11.4 µM, above 46 µM and above 9.22 µM, respectively. In addition, the activity change, negative = inhibition in [2] is -0.104%; in [4] it was 3.63%. For the same compound, the Potency entry in assay [3], in assay [8], in assay [9] and in assay [10] was “inactive” in each case. Moreover, in assay [5], the activity, negative = inhibition is 3.82%.

Turning to `O=C(O)CCC(=O)Nc1ccc2ccccc2c1`, the Potency in [1] was above 11.4 µM; in assay [3], 0.0631 µM (active); in [6], above 46 µM; in [7], above 9.22 µM. Further, the results for the activity change, negative = inhibition in assay [2] and in assay [4] were -0.421% and 4.48%, respectively. Besides, the activity, negative = inhibition in [5] is 8.45%. For the same compound, the Potency entry in [8] and in assay [9] was “inactive” each time.

As to `NNC(=O)CCc1ccc2ccc3ccccc3c2c1`, the Potency is above 11.4 µM in assay [1]; 0.0316 µM (active) in [3]; above 46 µM in assay [6]; above 9.22 µM in assay [7]; 1.58 µM (active) in [10]; 0.398 µM (active) in assay [11]. In addition, the Potency in assay [13] was 1.58 µM (active); in assay [14] it was 0.251 µM (active). Moreover, the activity change, negative = inhibition is -3.44% in [2] and 13.8% in assay [4]. Further, the activity, negative = inhibition in assay [5] was -11%. The Potency entry in assay [8], in assay [9] and in assay [12] was “inactive” throughout.

For `O=C(O)[C@H](CCc1ccccn1)c1ccccc1`, the Potency is above 11.4 µM in assay [1], above 46 µM in assay [6] and above 9.22 µM in assay [7]. The activity change, negative = inhibition in assay [2] was -0.682%; in assay [4] it was -1.01%. The Potency entry in assay [3], in assay [8] and in assay [9] was “inactive” each time. The activity, negative = inhibition in [5] was 0.534%.

Consider `NS(=O)(=O)c1ccc(NCc2cnc3ccccc3n2)cc1`, for which the values for the Potency in assay [1], in assay [6] and in assay [7] were above 11.4 µM, above 46 µM and above 9.22 µM, respectively. For the same compound, the activity change, negative = inhibition is 5.55% in [2], -18.2% [at 2.29 µM] in assay [3] and 6.06% in assay [4]. Besides, the activity, negative = inhibition in [5] was 3.16%. In addition, the Potency entry in assay [8] and in assay [9] was “inactive” throughout.

Take `NC(N)=NC(N)=Nc1ccccc1` (tested in a mixture with another compound): the Potency is above 11.4 µM in [1], 3.16 µM (active) in [3], above 46 µM in assay [6] and above 9.22 µM in [7]. The activity change, negative = inhibition is -4.98% in assay [2] and 10.5% in assay [4]. Moreover, the activity, negative = inhibition in assay [5] was 1.58%. Further, the Potency result in assay [8] and in [9] was “inactive” in each case.

With `O=c1[nH]c(SCc2c(Cl)c(Cl)c(Cl)c(Cl)c2Cl)nc(=S)[nH]1`, the Potency was above 11.4 µM in assay [1]; 1 µM (active) in assay [3]; above 46 µM in assay [6]; above 9.22 µM in assay [7]; 1.26 µM (active) in assay [10]; 3.16 µM (active) in assay [11]. For the same compound, the activity change, negative = inhibition in assay [2] was 6.9%; in [4] it was 13.5%. Moreover, the activity, negative = inhibition in [5] is -6.17%. Further, the Potency result in [8], in assay [9] and in assay [12] was “inactive” throughout.

The record behind these values is PubChem BioAssay (NCATS).
